In all, about 370,000 compounds went through this assay and about 3,700 (1%) were called active.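 Rule for the calls: active = activation above the mean over all tested compounds plus 3 SD (cut at about 0.9% in these data); inactive = the rest.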 The entries come from a sample that favours actives as a whole.

58 compounds from PubChem BioAssay AID652126 (The Scripps Research Institute Molecular Screening Center, 2013) can be followed below.

The assay relates to Nuclear hormone receptor DAF-12 (Strongyloides stercoralis). Kind of assay: ssDAF-12 driven luciferase reporter activation – cell-based, luminescence, HEK293, GRIP1 co-expression, lit1-tk-luc, primary screen (AID 652126).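 Note: 0% = DMSO-only wells and 100% = 3 µM delta7-dafachronic acid wells.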 Particulars: HEK293 ssDAF-12/GRIP1 lit1-tk-luc reporter, at 6.8 µM, stronger effect = higher value, % of 3 µM dafachronic acid response. A general note: Reporter assays use an easily measured gene product as a stand-in for the process of interest.
In the case of `COC(=O)[C@]12C[C@H](CC(=O)NCc3ccccc3)C(=O)N(CCc3ccc(OC)c(OC)c3)C1=C[C@H](C(C)(C)C)O[C@@H]2C`, the activation was -1.28% (inactive).
In the case of `Cc1c(NC(=O)C(=O)N/N=C/c2cccs2)c(=O)n(-c2ccccc2)n1C` it was -1.41% (inactive); in that of `C/C(=C\c1ccco1)CN1CCC(N2CCC(C(=O)N3CCOCC3)CC2)CC1`, 1.16% (active).
In the case of `C=CCn1c(=O)c(C(=O)Nc2ncccc2O)c(O)c2ccccc21` it was -0.42% (inactive); in that of `Cc1c(C(N)=O)sc2ncn(CCOc3ccccc3)c(=O)c12`, -2.14% (inactive).
With `CCN(CC)C(=O)CC[C@@H]1CC[C@]2(CCCN(S(=O)(=O)C3CCCCC3)C2)O1` the figure was -1.11% (inactive).
For `O=C(NCC1COc2ccccc2O1)c1ccc(NC(=O)c2cc(F)ccc2F)cc1` (stereo not drawn), the activation was -0.55% (inactive).
With `Brc1ccc2nc(N3CCCC3)sc2c1` the figure was 1.8% (active); with `Cc1cccc(/C(N)=N/OC(=O)c2ccccc2Cl)c1`, 1.96% (active); with `O=c1c2cc([N+](=O)[O-])ccc2nc2n1CCC2`, -0.82% (inactive).
With `COc1ccc(-n2c(COc3ccc(C)cc3)nnc2SCC(=O)Nc2ccc(Oc3ccccc3)cc2)cc1` the figure was -1.71% (inactive); with `CCOc1ccc(-n2c(SCC(=O)Nc3cc(C)c(NC(=O)c4ccccc4)cc3OC)nnc2-c2cccs2)cc1`, -1.35% (inactive).
With `CCc1ccc(NC(=O)CC2C(=O)NCCN2C(=S)Nc2ccccc2)cc1` (stereo not drawn) the figure was -1.42% (inactive); with `NC(=O)CSc1c[nH]c2ccccc12`, 1.11% (active).
Take `O=C(CSc1nc2c(c(=O)[nH]1)CCCC2)N1CCCCC1`: the activation was -1.67% (inactive).
Regarding `O=C(Cn1cnc([N+](=O)[O-])n1)NCCc1ccccc1`, the activation is -1.02% (inactive).
In the case of `CC(C)CSc1nnc(-c2cccnc2)n1Cc1ccccc1` it was -1.35% (inactive); in that of `CCOC(=O)CC1(NC(=O)c2cc(COc3cncc(Cl)c3)on2)CCCCC1`, -1.57% (inactive); in that of `O=C(/C=C/Nc1ccc(S(=O)(=O)Nc2cnc3ccccc3n2)cc1)c1cccnc1`, -0.79% (inactive).
`COc1ccc(Cn2ccc3ccc(-c4ccc5ccn(Cc6ccccc6C)c5c4)cc32)cc1`: the activation was -0.43% (inactive).
For `O=C(c1cnn(-c2ccc(Cl)cc2)c1)c1ccccc1O`, the activation was 1.24% (active).
Take `O=C(Nc1ccccc1)Nc1nc2ccccc2s1`: the activation was 2.17% (active).
Turning to `N#CCCN(C(=O)COC(=O)C1CCN(c2ccc(C(F)(F)F)cn2)CC1)c1ccc(F)cc1`, the activation is -1.01% (inactive).
With `COC(=O)c1cc(S(=O)(=O)N2CCN(c3ccccc3C)CC2)cn1C` the figure was -1.46% (inactive).
Take `COc1ccc(/C=N/Nc2ncnc3sc4c(c23)CCCC4)cc1O`: the activation was -0.66% (inactive).
In the case of `CC(c1ccc(N)cc1)c1cn(C)c2ccccc12` (stereo not drawn) it was -1.36% (inactive).
In the case of `COC(=O)[C@H](C(C)C)N1CCc2nnn(Cc3ccc(C)cc3)c2-c2ccccc2S1(=O)=O` it was -1.89% (inactive); in that of `C[C@@H](NC(=O)c1ccccc1OCC(=O)Nc1ccc(I)cc1)C(=O)N(C)Cc1ccccc1`, -1.27% (inactive).
With `CN(C)CCNC(=O)Cc1ccc([N+](=O)[O-])cc1` the figure was -0.65% (inactive); with `C[C@H]1CCC/C=C/C(=O)c2c(O)cc(O)cc2CC(=O)O1`, -1.77% (inactive); with `CC(c1nnc(SCC(=O)Nc2sccc2C#N)n1-c1ccc(Cl)cc1)N(C)C` (stereo not drawn), -0.72% (inactive).
As to `CCOC(=O)c1c(NC(=S)Nc2ccccc2C)sc2c1CCC2`, the activation is 1.91% (active).
In the case of `COC(=O)C1CN(Cc2ccc(F)cc2)CCS(=O)(=O)N1Cc1ccc(Cl)cc1` (stereo not drawn) it was -1.29% (inactive); in that of `O=C(Nc1ccccc1[N+](=O)[O-])C1C(c2ccccc2)=C1c1ccccc1`, -1.13% (inactive); in that of `CCOc1ccc(CCNC(=O)C2=C(C)C(=O)OC23CCC(C)CC3)cc1OCC` (stereo not drawn), -0.29% (inactive).
With `CCC(C)(C)NC(=O)CN(C(=O)CCC(=O)Nc1nccs1)c1ccc2c(c1)OCO2` the figure was 1.27% (active); with `O=C(CNC(=O)c1ccccc1)OC(C(=O)Nc1cc([N+](=O)[O-])ccc1F)c1ccccc1` (stereo not drawn), -2.1% (inactive).
As to `O=C(Nc1ccc2c(c1)CCC2)c1ccc(Br)s1`, the activation is 1.14% (active).
In the case of `CCOC(=O)C1CCN(C(=O)C(C)(C)NC(=O)Nc2ccccc2Cl)CC1` it was -0.72% (inactive); in that of `C=CCOC/C=C/C#CCN(CC=C)Cc1ccc(OC)cc1OC`, -0.87% (inactive); in that of `COC(=O)[C@]12C[C@H](CC(=O)NCC34CC5CC(CC(C5)C3)C4)C(=O)N(Cc3ccc(Cl)cc3Cl)C1=C[C@H](COCc1ccccc1)O[C@@H]2C`, -0.9% (inactive).
`CCN(CC)C(=O)CC[C@H]1CC[C@]2(CCCN(Cc3ccc(Cl)cc3)C2)O1`: the activation was -0.21% (inactive).
In the case of `C=CCN(C)CC#Cc1ccccc1` it was -0.95% (inactive); in that of `O=C(CSc1nc2ccccc2nc1N1CCCCC1)N1CCN(S(=O)(=O)c2cccc([N+](=O)[O-])c2)CC1`, -0.71% (inactive).
With `O=C1Nc2ccccc2OC1CC(=O)N1CCCCCCC1` (stereo not drawn) the figure was -0.55% (inactive); with `CC1(C)N=C(N)NC(Nc2ccc(Cl)cc2)=N1`, -1.4% (inactive).
In the case of `Cc1cc(C)nc(Nc2n[nH]c(-c3ccccc3N)n2)n1` it was 1.05% (active).
With `Cc1cccc(NC(=O)/C=C/c2ccc3c(c2)OCO3)n1`, the activation is 1.53% (active).
In the case of `N[C@@H](Cc1ccccc1)C(=O)N1CCC[C@@H]1C(=O)N1CCC2CCN(S(=O)(=O)c3ccccc3)CC21` (stereo partly drawn) it was -0.75% (inactive); in that of `COC(=O)C[C@@H]1CC[C@@H]2[C@@H](COc3ccc(NC(=O)Nc4ccc(F)c(F)c4)cc3C(=O)N2C)O1`, -1.37% (inactive).
In the case of `CN(CCc1ccccc1)c1ccc([N+](=O)[O-])cn1` it was -0.22% (inactive); in that of `C[C@@H]1COc2cccc(N3CCCC3)c2S(=O)(=O)N1C`, -1.35% (inactive); in that of `COc1ccc(Nc2cc(=O)n(-c3ccccc3)c3c2c(=O)n(C)c(=O)n3C)cc1`, -0.93% (inactive).
With `CCN(CC)c1nc(-c2ccccc2)cc(C(F)(F)F)c1C#N` the figure was -0.98% (inactive).
For the compound `CCN(Cc1ccccc1)C(=O)CSc1nc(C)cc2c1C(=O)OC2`, the activation was -0.86% (inactive).
As to `CCOc1ncccc1C(=O)Nc1ccc(S(=O)(=O)Nc2nc(C)cc(C)n2)cc1`, the activation is -0.22% (inactive).
On to `CCOC(=O)C1=C(C)NC2=C(C(=O)CC(C)(C)C2)C1c1ccc2c(c1)OCO2` (stereo not drawn), for which the activation was -1.32% (inactive).
With `COc1ccc(N(CC(=O)N/N=C/c2cccs2)S(=O)(=O)c2ccc(OC)c(OC)c2)cc1`, the activation was -1.66% (inactive).
